Measured values from PubChem BioAssay AID1159580 (chemical genetic matrix, 2015).
Out of some 5,500 compounds screened, about 2,000 (36%) were called active. About 18% were inconclusive and are not listed. The list shows a part of the results. A number with no mark means an inactive call. Cut-off read from the data, not from the text of the source: active = normalized growth mostly below about 0.91 (no sharp cut-off); inconclusive = no clear call, values can overlap the other calls; inactive = mostly above about 0.92.

Experiment: chemical genetic growth profiling, strain panel (AID 1159580);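 note: tested at 20 µM; growth read once vehicle control cultures reached saturation at 30 °C; 1 = growth at the plate median or of vehicle wells; lower values mean less growth of the strain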
Settings: growth OD
[1] = S. cerevisiae deletion strains, locus YDL101C, strain DUN1, hits give low values
[2] = S. cerevisiae deletion strains, locus YHR030C, strain SLT2, hits give low values
[3] = S. cerevisiae deletion strains, locus YAL013W, strain DEP1, hits give low values
[4] = S. cerevisiae deletion strains, locus YBR229C, strain ROT2, hits give low values
[5] = S. cerevisiae deletion strains, locus YDR150W, strain NUM1, hits give low values
[6] = S. cerevisiae deletion strains, locus YEL061C, strain CIN8, hits give low values
[7] = S. cerevisiae deletion strains, locus YGR078C, strain PAC10, hits give low values
[8] = S. cerevisiae deletion strains, locus YHR087W, strain rtc3, hits give low values
[9] = S. cerevisiae deletion strains, locus YJR043C, strain POL32, hits give low values
[10] = S. cerevisiae deletion strains, locus YJR075W, strain HOC1, hits give low values
[11] = S. cerevisiae deletion strains, locus YLR039C, strain RIC1, hits give low values
[12] = S. cerevisiae deletion strains, locus YLR058C, strain SHM2 (second series), hits give low values
[13] = S. cerevisiae deletion strains, locus YLR085C, strain ARP6, hits give low values
[14] = S. cerevisiae deletion strains, locus YLR262C, strain YPT6, hits give low values
[15] = S. cerevisiae deletion strains, locus YML094W, strain GIM5, hits give low values
[16] = S. cerevisiae deletion strains, locus YMR219W, strain ESC1, hits give low values
[17] = S. cerevisiae deletion strains, locus YMR263W, strain SAP30, hits give low values
[18] = S. cerevisiae deletion strains, locus YNL153C, strain GIM3, hits give low values
[19] = S. cerevisiae deletion strains, locus YNL298W, strain CLA4 (second series), hits give low values
[20] = S. cerevisiae deletion strains, locus YNL322C, strain KRE1, hits give low values
[21] = S. cerevisiae deletion strains, locus YNR030W, strain Alg12, hits give low values
[22] = S. cerevisiae deletion strains, locus YOL006C, strain TOP1, hits give low values
[23] = S. cerevisiae deletion strains, locus YPL055C, strain LGE1, hits give low values
[24] = S. cerevisiae deletion strains, locus YPL241C, strain CIN2, hits give low values
[25] = S. cerevisiae deletion strains, locus YPR135W, strain CTF4, hits give low values

Compound: Cc1c(Cl)cccc1NC(=S)N1CCCN(c2ccc(C(F)(F)F)cc2[N+](=O)[O-])CC1
- normalized growth (S. cerevisiae deletion strains, locus YAR019C, strain CDC15, hits give low values): 0.991
- normalized growth (S. cerevisiae deletion strains, locus YBL105C, strain PKC1, hits give low values): 0.979
- normalized growth (S. cerevisiae deletion strains, locus YBR135W, strain CKS1, hits give low values): 0.992
- normalized growth (S. cerevisiae deletion strains, locus YBR136W, strain MEC1, hits give low values): 0.971
- normalized growth (S. cerevisiae deletion strains, locus YBR160W, strain CDC28, hits give low values): 0.994
- normalized growth (S. cerevisiae deletion strains, locus YDL017W, strain CDC7, hits give low values): 0.993
- normalized growth (S. cerevisiae deletion strains, locus YDL028C, strain MPS1, hits give low values): 0.995
- normalized growth [1]: 0.977
- normalized growth (S. cerevisiae deletion strains, locus YDL108W, strain KIN28, hits give low values): 0.978
- normalized growth (S. cerevisiae deletion strains, locus YDL132W, strain cdc53, hits give low values): 0.986
- normalized growth (S. cerevisiae deletion strains, locus YDL214C, strain PRR2, hits give low values): 0.971
- normalized growth (S. cerevisiae deletion strains, locus YDR052C, strain DBF4, hits give low values): 0.991
- normalized growth (S. cerevisiae deletion strains, locus YDR054C, strain cdc34, hits give low values): 0.976
- normalized growth (S. cerevisiae deletion strains, locus YDR226W, strain ADK1, hits give low values): 0.987
- normalized growth (S. cerevisiae deletion strains, locus YDR477W, strain SNF1, hits give low values): 0.983
- normalized growth (S. cerevisiae deletion strains, locus YER123W, strain YCK3, hits give low values): 0.988
- normalized growth (S. cerevisiae deletion strains, locus YER133W, strain GLC7, hits give low values): 0.969
- normalized growth (S. cerevisiae deletion strains, locus YFL009W, strain cdc4, hits give low values): 0.98
- normalized growth (S. cerevisiae deletion strains, locus YFL029C, strain CAK1, hits give low values): 0.994
- normalized growth (S. cerevisiae deletion strains, locus YFR003C, strain YPI1, hits give low values): 0.987
- normalized growth (S. cerevisiae deletion strains, locus YFR019W, strain FAB1, hits give low values): 0.957
- normalized growth (S. cerevisiae deletion strains, locus YFR028C, strain CDC14, hits give low values): 0.995
- normalized growth (S. cerevisiae deletion strains, locus YGR040W, strain KSS1, hits give low values): 0.98
- normalized growth (S. cerevisiae deletion strains, locus YGR052W, strain FMP48, hits give low values): 1.04
- normalized growth (S. cerevisiae deletion strains, locus YGR092W, strain DBF2, hits give low values): 0.964
- normalized growth [2]: 0.842 (active)
- normalized growth (S. cerevisiae deletion strains, locus YHR079C, strain IRE1, hits give low values): 0.89
- normalized growth (S. cerevisiae deletion strains, locus YHR082C, strain KSP1, hits give low values): 1.06
- normalized growth (S. cerevisiae deletion strains, locus YHR205W, strain SCH9, hits give low values): 1
- normalized growth (S. cerevisiae deletion strains, locus YIL147C, strain SLN1, hits give low values): 0.989
- normalized growth (S. cerevisiae deletion strains, locus YJL095W, strain BCK1, hits give low values): 1.01
- normalized growth (S. cerevisiae deletion strains, locus YJL128C, strain PBS2, hits give low values): 0.942
- normalized growth (S. cerevisiae deletion strains, locus YJL157C, strain FAR1, hits give low values): 0.951
- normalized growth (S. cerevisiae deletion strains, locus YJR016C, strain ILV3, hits give low values): 0.982
- normalized growth (S. cerevisiae deletion strains, locus YJR066W, strain TOR1 (second series), hits give low values): 0.974
- normalized growth (S. cerevisiae deletion strains, locus YJR066W, strain TOR1, hits give low values): 1.02
- normalized growth (S. cerevisiae deletion strains, locus YKL048C, strain ELM1, hits give low values): 0.984
- normalized growth (S. cerevisiae deletion strains, locus YKL067W, strain YNK1, hits give low values): 0.974
- normalized growth (S. cerevisiae deletion strains, locus YKL101W, strain HSL1, hits give low values): 0.988
- normalized growth (S. cerevisiae deletion strains, locus YKL193C, strain SDS22, hits give low values): 0.995
- normalized growth (S. cerevisiae deletion strains, locus YKL203C, strain TOR2, hits give low values): 1.01
- normalized growth (S. cerevisiae deletion strains, locus YLR113W, strain HOG1, hits give low values): 0.859 (active)
- normalized growth (S. cerevisiae deletion strains, locus YLR133W, strain CKI1, hits give low values): 0.955
- normalized growth (S. cerevisiae deletion strains, locus YLR403W, strain SFP1, hits give low values): 0.952
- normalized growth (S. cerevisiae deletion strains, locus YML070W, strain DAK1, hits give low values): 0.992
- normalized growth (S. cerevisiae deletion strains, locus YMR001C, strain CDC5, hits give low values): 0.961
- normalized growth (S. cerevisiae deletion strains, locus YMR205C, strain PFK2 (second series), hits give low values): 0.979
- normalized growth (S. cerevisiae deletion strains, locus YMR277W, strain FCP1, hits give low values): 0.997
- normalized growth (S. cerevisiae deletion strains, locus YNL006W, strain LST8, hits give low values): 0.982
- normalized growth (S. cerevisiae deletion strains, locus YNL020C, strain ARK1, hits give low values): 0.972
- normalized growth (S. cerevisiae deletion strains, locus YNL161W, strain CBK1, hits give low values): 0.979
- normalized growth (S. cerevisiae deletion strains, locus YNL183C, strain NPR1, hits give low values): 1.05
- normalized growth (S. cerevisiae deletion strains, locus YNL207W, strain RIO2, hits give low values): 0.982
- normalized growth (S. cerevisiae deletion strains, locus YNL222W, strain SSU72, hits give low values): 0.984
- normalized growth (S. cerevisiae deletion strains, locus YNL307C, strain MCK1 (second series), hits give low values): 0.964
- normalized growth (S. cerevisiae deletion strains, locus YOL078W, strain AVO1, hits give low values): 0.989
- normalized growth (S. cerevisiae deletion strains, locus YOL136C, strain PFK27, hits give low values): 0.965
- normalized growth (S. cerevisiae deletion strains, locus YOR061W, strain CKA2, hits give low values): 0.963
- normalized growth (S. cerevisiae deletion strains, locus YOR119C, strain RIO1, hits give low values): 1.05
- normalized growth (S. cerevisiae deletion strains, locus YOR231W, strain MKK1, hits give low values): 0.993
- normalized growth (S. cerevisiae deletion strains, locus YOR329C, strain SCD5, hits give low values): 0.981
- normalized growth (S. cerevisiae deletion strains, locus YPL031C, strain PHO85, hits give low values): 0.979
- normalized growth (S. cerevisiae deletion strains, locus YPL153C, strain RAD53, hits give low values): 1
- normalized growth (S. cerevisiae deletion strains, locus YPL204W, strain HRR25, hits give low values): 0.931
- normalized growth (S. cerevisiae deletion strains, locus YPL209C, strain IPL1, hits give low values): 0.99
- normalized growth (S. cerevisiae deletion strains, locus YPL256C, strain CLN2, hits give low values): 0.866
- normalized growth (S. cerevisiae deletion strains, locus YPR025C, strain CCL1, hits give low values): 0.99
- normalized growth (S. cerevisiae deletion strains, locus YPR106W, strain ISR1, hits give low values): 0.969
- normalized growth (S. cerevisiae deletion strains, locus YPR111W, strain DBF20, hits give low values): 0.956
- normalized growth (S. cerevisiae deletion strains, strain NNK1, hits give low values): 0.985
- normalized growth (S. cerevisiae deletion strains, strain TSCII, hits give low values): 0.981

Compound: O=[N+]([O-])c1cc(C(F)(F)F)ccc1N1CCN(CCO)CC1
- normalized growth [3]: 0.995
- normalized growth [4]: 0.987
- normalized growth [1]: 0.989
- normalized growth [5]: 1
- normalized growth [6]: 0.993
- normalized growth [7]: 0.977
- normalized growth [2]: 0.953
- normalized growth [8]: 1.03
- normalized growth (S. cerevisiae deletion strains, locus YJL187C, strain SWE1, hits give low values): 1
- normalized growth [9]: 0.991
- normalized growth [10]: 0.986
- normalized growth [11]: 0.978
- normalized growth [12]: 0.982
- normalized growth [13]: 0.981
- normalized growth [14]: 0.97
- normalized growth [15]: 0.992
- normalized growth [16]: 0.997
- normalized growth [17]: 0.937
- normalized growth [18]: 0.99
- normalized growth [19]: 0.941
- normalized growth [20]: 0.982
- normalized growth [21]: 0.943
- normalized growth [22]: 0.941
- normalized growth [23]: 1.03
- normalized growth [24]: 0.974
- normalized growth [25]: 0.893

Compound: O=C(c1ccccc1)C1CCN(c2ccc(C(F)(F)F)cc2[N+](=O)[O-])CC1
- normalized growth [3]: 0.995
- normalized growth [4]: 1.01
- normalized growth [1]: 0.995
- normalized growth (S. cerevisiae deletion strains, locus YDL134C, strain PPH21, hits give low values): 1.01
- normalized growth [5]: 1
- normalized growth [6]: 1
- normalized growth [7]: 0.982
- normalized growth [2]: 1.02
- normalized growth [8]: 0.98
- normalized growth [9]: 1
- normalized growth [10]: 0.946
- normalized growth [11]: 1.02
- normalized growth [12]: 0.997
- normalized growth [13]: 0.953
- normalized growth [14]: 1.01
- normalized growth [15]: 1.01
- normalized growth [16]: 0.996
- normalized growth [17]: 0.998
- normalized growth (S. cerevisiae deletion strains, locus YMR307W, strain GAS1, hits give low values): 0.991
- normalized growth [18]: 0.991
- normalized growth [19]: 1.02
- normalized growth [20]: 1.01
- normalized growth [21]: 1.04
- normalized growth [23]: 0.999
- normalized growth [24]: 0.931
- normalized growth [25]: 0.978

Compound: CC(C)(C)NC(=O)N1CCN(c2nc3ccc(Cl)cc3s2)CC1
- normalized growth [3]: 0.952
- normalized growth [4]: 0.979
- normalized growth [1]: 1
- normalized growth [5]: 0.966
- normalized growth [6]: 0.943
- normalized growth [7]: 0.962
- normalized growth [2]: 0.339 (active)
- normalized growth [8]: 0.967
- normalized growth [9]: 0.976
- normalized growth [10]: 0.981
- normalized growth (S. cerevisiae deletion strains, locus YKL190W, strain CNB1, hits give low values): 0.993
- normalized growth [11]: 0.82
- normalized growth [12]: 1.02
- normalized growth [13]: 0.552 (active)
- normalized growth [14]: 0.913
- normalized growth [15]: 0.908
- normalized growth [16]: 1
- normalized growth [17]: 0.992
- normalized growth [18]: 0.943
- normalized growth [19]: 0.831 (active)
- normalized growth [20]: 1.03
- normalized growth [21]: 0.902
- normalized growth [22]: 0.739
- normalized growth [23]: 0.928
- normalized growth [24]: 0.856 (active)
- normalized growth [25]: 0.662
- normalized growth (S. cerevisiae strains, strain wild type, hits give low values): 0.97
